According to PubChem BioAssay AID1508600 (Functional Genomics Laboratory (NCATS/FGL), 2020):
About 3,700 (7%) of roughly 53,000 sequences were called active. Many of the other results were omitted from the sample, so actives are more common in it than they were. Unmarked numbers belong to inactive results.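 The calls were made as follows: active = gene knockdowns whose robust z-score for IL-1 alpha signal is at least 2 or at most -2, so actives lie on both sides; inactive = the rest.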

test: Components of the Cytosolic LPS Sensing Pathway: Gene Identification via Genome-wide siRNA Screen; details: RAW264.7 macrophages, IL-1a HTRF, actives lie on both sides, screened at 100 nM (by protocol), cells primed 5 h with Pam3CSK4 first;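 also: robust z of the log signal after scaling to non-targeting control siRNA wells of the plate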
Method in brief: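 Three distinct siRNAs per gene were tested singly at 100 nM in RAW264.7 macrophages. Following Pam3CSK4 priming and 24 hour LipidA transfection, IL-1a secretion was read by HTRF.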

Sequence | z-score
CCAGAUACCCAUAAUAUCUTT against Mbnl1 | -0.604
GGUACUCUCAUUAUCUUUCTT against Tlr8 | -0.217
GGCAACAGUAUUUAUGAAUTT against Sim2 | -0.45
GGAAGAUGAAAGUUCCAUATT against Ankar | 1.17
CCACUUUAGCUCCUUUAAGTT against Tet3 | -0.438
GCUGGCUGUUUCACUACAGTT against Tdh | 3.19 (active)
GGUUACUCCUUUUUAUGUATT against Bex1 | -1.1
GGAACAAAGAGGUGAUGUUTT against Olfr109 | -0.949
GGACAAAGAAUCCAAAAUATT against Etv6 | 2.25 (active)
GCACUGGAAUGUCAUCUCGTT against Casp3 | 2.9 (active)
GGCAGAUGGCCGAAUUGAUTT against Rest | -1.13
CGCAUGAUAACUAGAGAAUTT against Slitrk3 | -0.269
GGUAGAAAAAACACAAACGTT against Ppp2r3c | 1.43
GCUGUUUUGUCUCCAGCCCTT against Zbtb20 | -0.118
GCCUUGACCUGAUUUCUACTT against Tas2r131 | -0.525
GGUUUAAGGUAGUUCAUGATT against Faf1 | -0.0439
GGCUUUCGUUUACAACAAGTT against Naglu | -0.414
GCGUGUUAGGAAAAACUCUTT against Pars2 | 1.36
GGACCAGCUUUUCAACAUUTT against F8 | 0.141
GCACCUCCUUAUGUGUCAUTT against Chrm2 | 0.729
CGUUUGUUACUCUUCAGCUTT against Olfr1461 | -1.07
GCGAUACCAGGGACUACAUTT against Zfp692 | 1.75

Sequence | z-score
GGAUGUGAUCAUAGCAUGGTT against Slc35e1 | -2.07 (active)
GGAGAUCCUCAAGGAGCAGTT against Park7 | 2.02 (active)
GGAUCCCAAGUUCAAAGCCTT against Rfxap | 2.07 (active)
GCAUUUAGAAGAAUCCGCCTT against Hao2 | 2.01 (active)
GGAAAAUCAUGGGAGCCUUTT against Lpo | -0.435
CCAUAGGUAUCAUUGCAAGTT against Tas2r139 | -2.16 (active)
GCUCUGCAUGACCUUACCUTT against Ugt2b1 | 0.245
GCACAAAUGGGAAUACGACTT against Klhl36 | -0.94
GGAUAAUGGUUUAAAACUCTT against Bmt2 | -1.34
CCUAUCAAACUGACUUCAUTT against Castor2 | 0.309
CGAACCCUAGCGGAAAUUGTT against Nono | -1.54
GGGCAUGUGAUAGAACAAUTT against Stoml1 | -0.701
GGGUAAAAGGCUUUUUUGUTT against St8sia6 | -0.699
CCAAAGUCAUAAUUCCAACTT against Timm23 | 0.202
GCCCAAGGAGGCAUUGAUATT against Fbxo8 | -0.653
GGUGGAGAUUGUUUGUAAATT against Lratd1 | 1.56
GGGAGUGCCUUUAAAACACTT against Satb1 | 0.882
GGCAGCAUUACACUGAAUCTT against Slc36a4 | 0.436
GGAAGAGUGUCUAAAUGUATT against Cbwd1 | 0.849
GCAUGUUUUACAGUGUUCATT against Rxfp1 | 2.7 (active)
GGGACAAAGAGAUACACAUTT against 9530056K15Rik | 1.11
CCCGUUCGUGCAUGAGUUATT against Lpcat4 | 0.532

Sequence | z-score
GGACAUUAGCCAACACAUCTT against Scp2d1 | 1.17
GCACCAGUCGAAUCCUCAATT against Gpr137 | -1.46
GGGAAUAAAAAGGAUCACUTT against Rab39 | 1.27
GGAAGUGGAAUAUGUCACCTT against Cd300lf | -0.206
CCUGAAAGAAAAGAAGGACTT against Ptms | 0.107
GGAAGUCGAGUUGAAAUCGTT against Rida | 0.755
GCAACUGGCUGAACUCUCATT against Gsdmc2 | 3.91 (active)
GGCAAAUGGGAAGAAUUCCTT against Mep1b | 0.228
GCAGCUCAAUUAGAGUCCATT against Gart | -0.11
GGCUUUUAAGUUCUUCCAGTT against Ptbp3 | 2.44 (active)
GCCGUCAGAUGACAACUAGTT against Lta | 0.481
CGAAACCAACAGUUAGAAGTT against Cby1 | 0.71
GCCAAGAUGGUUAAAUACCTT against Ankrd34b | -1.64
GGUGGUGAAUAUGAUGAUATT against Tsr1 | -0.712
GGAAUUCCCAAAACUACUGTT against Tbck | -1.28
GCCAGUACUUAGGUCUAAGTT against Mrps25 | 1.24
GGACAAGUUCUGUUGGUAUTT against Zfp275 | 0.121
CCUAAAUUUCCAACAGUCCTT against Tmem81 | 2.05 (active)
GGAAACAACCAUCGAGGUUTT against Cyp4x1 | -0.31
GGACGUGCUUACAUUGUACTT against Pcdhb9 | -0.212
GGCCUAGACAUACAUGAAATT against Bnip3l | 2.93 (active)
GCAAGCAUGCUCAUAAAGATT against Cast | -0.142

Sequence | z-score
CCACCAUCAUGAGAGAGGATT against Olfr350 | 0.00462
GGAGAAGAACAGAACAUGATT against Igf2 | 2.36 (active)
GGAAAAUGCCUCAAGACUUTT against Wdr5b | -0.0565
CCAUUGAAUCAGUUGAAGUTT against Slc5a7 | 1.21
GGGUUCCAGUUUGUUUCCUTT against Cnbp | -0.901
GGAACUUUAUGUGGAAAGATT against Vmn1r235 | -0.449
CCAGCCUCUUCUAAUACACTT against Preb | -0.413
GCUCAGAUUUGCUUUAUGATT against Ube2r2 | 0.367
CCACUCAAGAUCGAUACCUTT against Fgd1 | 0.167
GCACAUCAACAUUGAUACUTT against Atp11c | -0.0521
GGACUAUUUGCUGAUGGACTT against Trpc6 | 2.74 (active)
CCUCAAACUAACCACUCACTT against Olfr1045 | -1.13
GGUAAUCCUGACUUCGUGGTT against Asb17 | 0.915
GCUGAGACAUGUGGAGUAUTT against 4931429L15Rik | 0.426
GCCACUUCCGGUCAACUAUTT against Cog1 | 0.801
CCAAUAAAAGUGCACACCUTT against Actb | 2 (active)
CCGUCCCUAUGAAAUCAGCTT against Lrat | 2.28 (active)
CGGACGAUUCGUGUCAAUUTT against Ppie | 0.619
GCGCAGCACAGGUUUUGAATT against Klf10 | -0.217
GGAAUUAAGAAGACAAUUCTT against Emc2 | -1.22
CCUCAAAUUUUGGGUCUCATT against Bcat2 | -1.48
CGGUCAUGUCUACAUGUGCTT against Cfp | -0.0864

Sequence | z-score
GGAGGGAAUGAAAAGUCAATT against Stard7 | 2.09 (active)
GGCCACCUAUGAUGGAAAUTT against Kdelr2 | -0.379
GCUGCUUUGCUAUCUCCUGTT against Apof | -2.25 (active)
GGUUCCUCUCAAAAUUCAATT against Gprc6a | 3.13 (active)
CCAAGUUAGUGGAUGAAUGTT against Ugt2b35 | -0.555
GCCAAGAGCACAUCUGCUATT against Suco | -1.65
GGAGGCUUUUCAGACCAAGTT against 3830406C13Rik | 0.334
GGUACCAUCCGGAAUACAATT against Zdhhc19 | 3.95 (active)
GUUUGGCCGAGUUCAUUUCTT against Pigu | 0.759
GGUGGCACUCUUUCAGAUCTT against Dennd1a | 2.08 (active)
GGGAAGAAAAUGAAAGGUUTT against Cdk5rap2 | -1.14
GGUGCAUUUUGUCUAUGAUTT against Lamp5 | -2.04 (active)
CCGUUUCAUUUCAGGGAGGTT against Phf1 | 0.307
GGAUAUUCUUCUUAAGCAGTT against Agbl5 | -0.168
GGAUGAGAUCAACUUCCUCTT against Krt7 | -0.6
GCUGUCGUUGAAGGCAUUGTT against Olfr317 | -0.828
GGACUCUUUUUGUUCUUUGTT against Vgll2 | -1.22
GGUGGAAUUAUGCAUGCUATT against Olfr1094 | 1.45
GGAUCUAGAACAGAAAAUGTT against Stat3 | -1.55
